# Assay outcomes from PubChem BioAssay.
# DT40 TDP1 CPT = growth inhibition of DT40 Tdp1-/-;hTDP1 cells with camptothecin (screen for TDP1 inhibitors). chicken DT40 Tdp1-/-;hTDP1 cells + 20 nM CPT, ATP luminescence, 48 h. Potency, µM (titrated, usually from 46.2 µM), for inactives: top-dose activity change, negative = growth inhibition, usual class: inhibitors. 12% of 420,000 active; note: potency is the fitted concentration of half-maximal effect; nearly all actives have a fitted effect of over 55% in size
#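 Chicken DT40 Tdp1-/- cells complemented with human TDP1, 400 cells/well, exposed to compounds plus 20 nM camptothecin for at least 48 h at 37 C; viability read as ATP content by CellTiter-Glo luminescence.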
# VP16 counter = inhibits Gal4-VP16 luciferase reporter, ROR gamma counter-screen; Potency, µM (highest dose often 53.6 µM), inactives show at the top dose activity, negative = inhibition, actives largely listed as inhibitors; 3.5% of 310,000 active; Drosophila S2 Gal4-VP16 UAS-luciferase, luminescence, 20 h;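 note: Gal4-VP16 expression switched on by copper sulfate through the metallothionein promoter; potency is the fitted concentration of half-maximal effect; nearly all actives have a fitted effect of over 50% in size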
# LDHA block = inhibitors of human lactate dehydrogenase A. P00338. purified LDHA, NADH/diaphorase-resazurin fluorescence; hits give low values. activity change, % (values are at about 110 or 230 µM). 0.15% of 480,000 active; in the data active = activity change below about -30%; inconclusive = mostly about -25% to -30%;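 note: plate controls were DMSO wells for no effect and wells without enzyme for full effect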
#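 Resorufin fluorescence (ex540/em590), read at 0 and 20 min after diaphorase/resazurin addition, reports the NADH left after a 5 min room-temperature reaction of 2 nM human LDH5 with 0.06 mM NADH and 0.2 mM pyruvate.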
# DT40 TDP1 no CPT = qHTS for Inhibitors of human tyrosyl-DNA phosphodiesterase 1 (TDP1): qHTS in cells in absence of CPT | DT40 Tdp1-/- hTDP1 cells, no CPT, ATP luminescence, 48 h | Potency, µM (titrated, usually from 46.2 µM), inactives show at the top dose activity change, negative = growth inhibition, actives largely listed as inhibitors | 15% of 420,000 active | AID 686978, 2013; note: potency is the fitted concentration of half-maximal effect; nearly all actives have a fitted effect of over 55% in size
#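 Compound effects on proliferation are scored in DT40 Tdp1-/-;hTDP1 cells in the absence of CPT. ATP levels (CellTiter-Glo luminescence) are recorded after a ≥48 hr, 37 °C incubation.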
# IL-1B inflam inh = blocks inflammasome-driven IL-1 beta release; THP-1 LPS/ATP IL-1B secretion, AlphaLISA, 16 h; hits give low values; 4.7% of 360,000 active; activity change, % at 57.5 µM; in the data active = activity change below about -50%; inconclusive = mostly about -30% to -49%
#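 THP-1 cells pretreated 1 hr with compounds (up to 57.5 uM final), then stimulated with LPS (250 ng/mL final) plus ATP (1.25 mM final); secreted IL-1B measured by AlphaLISA after 16 hr, decreased signal indicating inhibition.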
# RORg inh = blocks mouse ROR gamma transcriptional activity | 5.4% of 310,000 active | P51450 | Drosophila S2 Gal4-RORgamma UAS-luciferase reporter, 20 h | Potency, µM (titrated, usually from 53.6 µM), without a hit: at the highest dose activity change, negative = inhibition, usual class: inhibitors; note: potency is the fitted concentration of half-maximal effect; nearly all actives have a fitted effect of over 60% in size
# Target sequence (P51450 whole entry, looked up, the tested form may be a part): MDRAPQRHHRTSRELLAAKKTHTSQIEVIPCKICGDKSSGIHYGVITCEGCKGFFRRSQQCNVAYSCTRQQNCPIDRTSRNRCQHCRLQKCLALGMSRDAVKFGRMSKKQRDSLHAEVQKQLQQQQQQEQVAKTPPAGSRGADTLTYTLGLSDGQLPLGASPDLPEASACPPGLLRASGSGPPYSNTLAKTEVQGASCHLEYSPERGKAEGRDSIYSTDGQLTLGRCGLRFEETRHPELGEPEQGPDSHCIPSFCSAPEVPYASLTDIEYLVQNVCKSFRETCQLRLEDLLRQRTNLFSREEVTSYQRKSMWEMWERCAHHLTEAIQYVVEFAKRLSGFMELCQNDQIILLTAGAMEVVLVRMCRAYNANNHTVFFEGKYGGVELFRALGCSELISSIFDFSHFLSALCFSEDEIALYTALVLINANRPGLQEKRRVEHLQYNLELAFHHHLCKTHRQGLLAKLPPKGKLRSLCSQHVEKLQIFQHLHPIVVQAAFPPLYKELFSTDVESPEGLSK
#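 Read-out: Photinus luciferase luminescence; inhibitors lower reporter signal. Insect Schneider cells with Gal4-ROR gamma fusion under metallothionein promoter, UAS reporter; 700 uM final copper sulfate induction, 20 hr, ambient temperature.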
# * hit, by the source's call; ? = inconclusive; · = no result shown; [ ] = remark or other dose. Rows were chosen to be rich in hits. Some 18% of all compounds tested hit in one or more screens of this group. Unless noted, calls come from the whole dose curve; as a rule, active = well fitted curve in the direction sought with a large enough effect; inconclusive = small, poorly fitted or top-dose-only effect, or another doubt; inactive = no such curve, though single readings can be large; an effect the other way counts as inactive or inconclusive. Unless noted, % is set by controls: 0 for no effect and ±100 for the full control effect.
SMILES,DT40 TDP1 CPT,VP16 counter,LDHA block,DT40 TDP1 no CPT,IL-1B inflam inh,RORg inh
COc1ccc(-c2cc(NC=O)c3ncc(-c4cccc(C(F)(F)F)c4)n3c2)c(OC)c1,18µM*,·,2,15µM*,-27,·
CN(C)C(CNC(=O)CCc1ncc(-c2ccccc2)o1)c1ccco1 (stereo unspecified),·,·,5,·,·,·
O=C(CCCN1C(=O)/C(=C\c2cccs2)SC1=S)Nc1ccc(O)cc1,26µM*,?,4,?,18,?
COc1ccc(NC(=O)C2(C)CCN2Cc2ccccc2Cl)cc1OC (stereo unspecified),9.2µM*,·,2,8.2µM*,?,·
CCn1c2ccccc2c2cc(CNCCc3c[nH]c4ccccc34)ccc21,·,·,-3,·,·,·
CC(C)Cn1nc(NC(=O)C2CCCO2)c2cc3ccccc3nc21 (stereo unspecified),?,5%,0,?,-2,-23%
CCOC(=O)N1CCN(C(=O)/C=C/c2c(C)nn(-c3ccc(F)cc3)c2Cl)CC1,?,-7%,-1,13µM*,0,12%
CC1(C)OC(C)(C)/C(=C/Nc2ccc(O)cc2)C1=O,?,-13%,29,23µM*,14,-11%
O=C(Nc1ccc([N+](=O)[O-])cc1)c1nc[nH]c1C(=O)NC1CCCCC1,?,3.5µM*,-2,?,-10,1.6µM*
CC(CCc1ccccc1)NC(=O)c1cc(Cl)ccn1 (stereo unspecified),·,·,0,·,·,·
CC(=O)N(c1ccccc1)C1CCCC1,-9%,1%,-3,-12%,10,-11%
Cc1cc(OCCOc2cccc3cccnc23)cc(C)c1Cl,15µM*,-29%,-5,18µM*,-12,20µM*
CC(C)(C)NC(NC(=O)c1ccccc1Cl)C(Cl)(Cl)Cl (stereo unspecified),·,·,-8,·,·,·
O=C(CN1CCC(n2nnc3cc(F)ccc32)CC1)N1CCCc2ccccc21,?,-2%,-4,?,-6,0%
CCOc1ccc(/C=N/NC(=S)NC2CC3C=CC2C3)cc1 (stereo unspecified),?,3.2µM*,-16,?,35,1µM*
Cc1cc(/C=C2/C(=O)N(C)C(=S)N2C)ccc1N1CCCC1,?,-6%,0,?,12,13%
Cc1cccc(OCCCC(=O)NC(C)C)c1,-6%,1%,-6,23µM*,-1,0%
N#Cc1cccc(CN2CCCc3ccccc32)c1,·,·,1,·,·,·
Cc1ccc(S(=O)(=O)N(CC(=O)NCCSc2ccccn2)c2ccc(C)c(C)c2)cc1,?,-8%,-5,?,-53*,?
O=C(NCc1cccnc1)C(=O)NCC(c1cccnc1)N1CCN(c2ccc(F)cc2)CC1 (stereo unspecified),21µM*,·,0,18µM*,·,·
CC[C@]12c3[nH]c4cc(CCC(=O)N(C)C)ccc4c3CCN1C(=O)[C@@H](CC(=O)NCCC1=CCCCC1)C[C@@H]2C(=O)N1CCN(C(=O)C2CC2)CC1,?,·,-2,?,?,·
COC(=O)c1cccc(NC(=O)c2ccc3c(c2)C(=O)N(C(C)(C)C)C3=O)c1,-5%,1%,-4,?,-54*,?
CC(CCc1ccc(O)cc1)NC(c1ccccc1)c1ccc(Cl)cc1 (stereo unspecified),?,?,2,?,-100*,?
CCCCCCCCOc1ccc(/C=C(/C#N)C(=O)NCc2ccccc2)cc1,·,·,1,·,·,·
O=C(Nc1ccc(Cl)cc1)Nc1csc([N+](=O)[O-])c1,18µM*,?,2,9.2µM*,·,?
SMILES,DT40 TDP1 CPT,VP16 counter,LDHA block,DT40 TDP1 no CPT,IL-1B inflam inh,RORg inh
Cc1ccc(C)c(N2CCN(CCCNC(=O)CCn3c(=O)c4cccn4c4cccnc43)CC2)c1,?,-11%,-4,?,4,-2%
CC(=O)Nc1cccc(-c2ccnc3c2CC(C(=O)Nc2cccc(Oc4ccccc4)c2)O3)c1 (stereo unspecified),?,·,-5,?,-8,·
CCN(CC)S(=O)(=O)c1ccc(N2CCCC2)c(NC(=O)c2ccccc2OC)c1,?,2%,-5,15µM*,-2,41%
Cn1c(=O)oc2cc(S(=O)(=O)N3CCCC(C(=O)N4CCc5ccccc5C4)C3)ccc21 (stereo unspecified),16µM*,1%,-1,15µM*,-6,?
CN(C)C1=NC[C@H](Cc2ccccc2)N1CC1CCCC1,15µM*,·,-4,23µM*,10,·
COc1ccc(-c2cc(=O)oc3cc(OC(=O)C4CCCCC4)ccc23)cc1,?,-1%,-6,18µM*,-25,-4%
Cc1cccc(NC(=O)NNC(=O)c2cc(-c3ccccc3Cl)nc3ccccc23)c1,?,1%,-13,?,-14,40%
CCOC(=O)Cc1ccc(Nc2nc3cc(-c4sccc4C)sc3c(=O)n2C)cc1,2.9µM*,·,-3,3.7µM*,0,·
c1ccc(CCN(Cc2ccccc2)Cc2cccc(OCc3ccccc3)c2)cc1,·,·,-1,·,·,·
O=C(Nc1nccs1)C1Cc2ccccc2CN1S(=O)(=O)c1ccc(F)cc1 (stereo unspecified),?,-11%,-1,15µM*,6,?
O=C(CCN1C(=O)/C(=C/c2ccccc2Cl)SC1=S)NC1CCS(=O)(=O)C1 (stereo unspecified),-19%,3%,1,-1%,0,-25%
COc1ccc(C(=O)Nc2ccc(N3CCN(C(=O)C(C)C)CC3)cc2)cc1[N+](=O)[O-],?,-13%,-6,12µM*,-7,9%
CCN(c1ccccc1)S(=O)(=O)c1ccc(C(=O)NC2CCCCCC2)cc1,·,·,3,·,·,·
CC(=Nc1ccccc1)C1=C(O)CSC1=O,8%,-4%,2,-3%,-2,18%
CCCc1ccc(/C(C)=N/NC(=O)C2CC2c2ccccc2)cc1 (stereo unspecified),·,·,2,·,·,·
CCC1c2ccsc2CCN1C(=O)CNC(=O)c1ccccc1Cl (stereo unspecified),·,·,17,·,·,·
COc1ccc(-c2c(-c3ccc(OCCN4CCCCC4)cc3O)n[nH]c2C)cc1OC,·,·,4,·,·,·
CCc1nnc(N/N=C/c2ccc(O)c(OC)c2)n1N,?,13µM*,15,0%,0,16µM*
CCC(C)n1c(=N)c(C(=O)NC2CCCCC2)cc2c(=O)n3ccccc3nc21 (stereo unspecified),?,·,-2,16µM*,·,·
Cc1cccc(Cc2sc(N)nc2C)c1,·,·,-2,·,·,·
COc1ccc(N2CC(NC(=O)COc3ccccc3)CC2=O)cc1OC (stereo unspecified),-1%,·,-8,7%,·,·
CCn1cc(/C=C(\NC(=O)c2ccc(C)cc2)C(=O)NCCCn2ccnc2)c2ccccc21,?,·,-4,21µM*,·,·
CCc1c(C)sc(NC(=O)C(c2ccccc2)c2ccccc2)c1C#N,·,·,-1,·,·,·
